Data taken from the supplement of paper PMC9262897, “Low-cost anti-mycobacterial drug discovery using engineered E. coli” (Nature Communications, 2022).
Structures can show the parent of a compound that is named as a salt. ± gives the standard deviation of the averaged measurements.

How the values were obtained:
Test in all cases: growth (OD600 after 10 h); higher = more growth (less inhibition)
[1] = system: E. coli TESEC Alr+ wild-type control; conditions: compound 0.1 mM; raw OD600 reference: median of DMSO wells 0.241, cell-free background 0.041
Method: (§1)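 TESEC Mtb Alr E. coli, or the Alr+ wild-type control, in 384-well plates with Prestwick library compounds at 0.1 mM and 1% DMSO, across arabinose induction levels of 1E3 to 1E7 nM. Growth is read as OD600 after 10 h at 37 °C in triplicate biological replicates.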

E. coli TESEC Mtb Alr [2] = conditions: compound 0.1 mM
Method: as §1

E. coli TESEC Mtb Asd = conditions: compound 0.1 mM
Method: (§2)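 TESEC E. coli strains in which the native enzyme is deleted and replaced by arabinose-inducible Mtb Asd, DapB, CysH or TrpD, each grown in its selective medium. Strains were screened against the Prestwick library at 0.1 mM and 1% DMSO in 384-well format at low and high arabinose induction. Growth is read as OD600 after 10 h in triplicate.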

E. coli TESEC Mtb DapB = conditions: compound 0.1 mM
Method: as §2

[3] = system: E. coli TESEC Alr+ wild-type control; conditions: compound 0.1 mM; raw OD600 reference: median of DMSO wells 0.49, cell-free background 0.052
Method: (§3)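 TESEC Mtb Alr E. coli (ΔaraC ΔtolC ΔentC Δalr ΔdadX, arabinose-inducible Mtb Alr) or the Alr+ wild-type control strain, grown in defined M9-fructose medium without D-alanine in 96-well plates with Prestwick library compounds at 0.1 mM and 1% DMSO. Low Alr induction is 0.1 µM arabinose and high induction is 10 mM arabinose.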

E. coli TESEC Mtb Alr [4] = conditions: compound 0.1 mM; remark: listed apart in the source
Method: as §3

[5] = arabinose 1000 nM, raw OD600 reference: median of DMSO wells 0.294, cell-free background 0.041
[6] = arabinose 10000 nM, raw OD600 reference: median of DMSO wells 0.264, cell-free background 0.041
[7] = arabinose 100000 nM, raw OD600 reference: median of DMSO wells 0.201, cell-free background 0.041
[8] = arabinose 1000000 nM, raw OD600 reference: median of DMSO wells 0.193, cell-free background 0.041
[9] = arabinose 10000000 nM, raw OD600 reference: median of DMSO wells 0.146, cell-free background 0.041
[10] = arabinose induction (level): High, raw OD600 reference: median of DMSO wells 0.331, cell-free background 0.041
[11] = arabinose induction (level): Low, raw OD600 reference: median of DMSO wells 0.417, cell-free background 0.041
[12] = arabinose induction (level): High, raw OD600 reference: median of DMSO wells […], cell-free background 0.041
[13] = arabinose induction (level): Low, raw OD600 reference: median of DMSO wells 0.227, cell-free background 0.041
[14] = arabinose 100 nM, raw OD600 reference: median of DMSO wells 0.413, cell-free background 0.052
[15] = arabinose 10000000 nM, raw OD600 reference: median of DMSO wells […], cell-free background 0.052

| Structure (SMILES) | growth [1] | growth (E. coli TESEC Mtb Alr [2]; [5]) | growth (E. coli TESEC Mtb Alr [2]; [6]) | growth (E. coli TESEC Mtb Alr [2]; [7]) | growth (E. coli TESEC Mtb Alr [2]; [8]) | growth (E. coli TESEC Mtb Alr [2]; [9]) | growth (E. coli TESEC Mtb Asd; [10]) | growth (E. coli TESEC Mtb Asd; [11]) | growth (E. coli TESEC Mtb DapB; [12]) | growth (E. coli TESEC Mtb DapB; [13]) | growth [3] | growth (E. coli TESEC Mtb Alr [4]; [14]) | growth (E. coli TESEC Mtb Alr [4]; [15]) |
| --- | --- | --- | --- | --- | --- | --- | --- | --- | --- | --- | --- | --- | --- |
| CC(Oc1ccccc1)C(=O)N[C@@H]1C(=O)N2[C@@H]1SC(C)(C)[C@@H]2C(=O)O (stereo partly drawn) [Phenethicillin potassium salt] | 0.267 ± 0.018 | 0.311 ± 0.019 | 0.266 ± 0.0071 | 0.223 ± 0.018 | 0.19 ± 0.006 | 0.139 ± 0.0076 | 0.306 ± 0.05 | 0.438 ± 0.011 | 0.226 ± 0.0034 | 0.249 ± 0.02 | 0.482 ± 0.075 | 0.398 ± 0.0069 | 0.367 ± 0.0061 |
| CC(=O)Oc1cccc2c1C(=O)c1c(OC(C)=O)cc(C(=O)O)cc1C2=O [Diacerein] | 0.122 ± 0.0032 | 0.136 ± 0.011 | 0.161 ± 0.0033 | 0.0638 ± 0.0022 | 0.0904 ± 0.0041 | 0.0642 ± 0.005 | 0.224 ± 0.019 | 0.348 ± 0.045 | 0.208 ± 0.019 | 0.23 ± 0.015 | 0.087 ± 0.0013 | 0.0492 ± 0.00056 | 0.0619 ± 0.0035 |
| Cc1cn([C@H]2C=C[C@@H](CO)O2)c(=O)[nH]c1=O [Stavudine] | 0.163 ± 0.01 | 0.285 ± 0.023 | 0.158 ± 0.017 | 0.121 ± 0.0031 | 0.119 ± 0.0013 | 0.181 ± 0.0073 | 0.157 ± 0.013 | 0.158 ± 0.0091 | 0.192 ± 0.015 | 0.178 ± 0.0066 | 0.512 ± 0.037 | 0.417 ± 0.011 | 0.218 ± 0.012 |
| CC1=C(/C=C/C(C)=C/C=C/C(C)=C\C(=O)O)C(C)(C)CCC1 [Isotretinoin] | 0.245 ± 0.0032 | 0.274 ± 0.016 | 0.24 ± 0.0073 | 0.218 ± 0.012 | 0.11 ± 0.0034 | 0.15 ± 0.004 | 0.328 ± 0.098 | 0.365 ± 0.073 | 0.185 ± 0.018 | 0.195 ± 0.014 | 0.425 ± 0.028 | 0.438 ± 0.0094 | 0.251 ± 0.014 |
| NC(=O)N1c2ccccc2C=Cc2ccccc21 [Carbamazepine] | 0.241 ± 0.0068 | 0.281 ± 0.0037 | 0.239 ± 0.0011 | 0.182 ± 0.032 | 0.173 ± 0.0066 | 0.142 ± 0.00057 | 0.36 ± 0.013 | 0.35 ± 0.059 | 0.194 ± 0.018 | 0.237 ± 0.046 | 0.491 ± 0.0058 | 0.405 ± 0.0088 | 0.272 ± 0.12 |
| CCOC(=O)C1=C(C)NC(C)=C(C(=O)OC)C1c1cccc([N+](=O)[O-])c1 (stereo not drawn) [Nitrendipine] | 0.173 ± 0.013 | 0.224 ± 0.01 | 0.0536 ± 0.0045 | 0.165 ± 0.0036 | 0.0556 ± 0.00083 | 0.15 ± 0.0073 | 0.246 ± 0.036 | 0.4531 ± 0.0035 | 0.217 ± 0.016 | 0.215 ± 0.0092 | 0.557 ± 0.015 | 0.412 ± 0.017 | 0.221 ± 0.13 |
| Clc1ccc2c(c1)C(N1CCNCC1)=Nc1ccccc1O2 [Amoxapine] | 0.162 ± 0.0094 | 0.171 ± 0.0069 | 0.16 ± 0.0024 | 0.162 ± 0.0019 | 0.0713 ± 0.0015 | 0.105 ± 0.0015 | 0.178 ± 0.01 | 0.201 ± 0.0093 | 0.159 ± 0.03 | 0.173 ± 0.041 | 0.43 ± 0.061 | 0.396 ± 0.005 | 0.291 ± 0.023 |
| CCCCC(O)c1ccccc1 (stereo not drawn) [Fenipentol] | 0.242 ± 0.0077 | 0.295 ± 0.005 | 0.253 ± 0.0059 | 0.233 ± 0.035 | 0.178 ± 0.0054 | 0.149 ± 0.0015 | 0.346 ± 0.079 | 0.357 ± 0.036 | 0.227 ± 0.013 | 0.227 ± 0.025 | 0.542 ± 0.07 | 0.403 ± 0.0094 | 0.337 ± 0.017 |
| CCc1ccc(CCOc2ccc(CC3SC(=O)NC3=O)cc2)nc1 (stereo not drawn) [Pioglitazone] | 0.225 ± 0.0024 | 0.268 ± 0.012 | 0.267 ± 0.0054 | 0.176 ± 0.0064 | 0.164 ± 0.002 | 0.15 ± 0.0092 | 0.292 ± 0.045 | 0.334 ± 0.04 | 0.191 ± 0.0045 | 0.191 ± 0.011 | 0.577 ± 0.076 | 0.426 ± 0.018 | 0.358 ± 0.023 |
| CC(C)(O)c1ccccc1CC[C@@H](SCC1(CC(=O)O)CC1)c1cccc(/C=C/c2ccc3ccc(Cl)cc3n2)c1 [Montelukast] | 0.24 ± 0.013 | 0.281 ± 0.0035 | 0.317 ± 0.012 | 0.31 ± 0.019 | 0.206 ± 0.0075 | 0.261 ± 0.012 | 0.219 ± 0.028 | 0.347 ± 0.065 | 0.183 ± 0.025 | 0.253 ± 0.023 | 0.566 ± 0.061 | 0.479 ± 0.027 | 0.376 ± 0.026 |
| CC(C)c1nc(CN(C)C(=O)N[C@H](C(=O)N[C@@H](Cc2ccccc2)C[C@H](O)[C@H](Cc2ccccc2)NC(=O)OCc2cncs2)C(C)C)cs1 [Ritonavir] | 0.166 ± 0.0093 | 0.216 ± 0.015 | 0.221 ± 0.025 | 0.217 ± 0.012 | 0.114 ± 0.0092 | 0.159 ± 0.0028 | 0.245 ± 0.0089 | 0.15 ± 0.008 | 0.192 ± 0.013 | 0.25 ± 0.0048 |  |  |  |
| C=CC[N@@+]12CC[C@@]34c5ccccc5N5/C=C6/[C@H]7C[C@H]8[C@@]9(CC[N@@+]8(CC=C)C/C7=C/CO)c7ccccc7N(/C=C(/[C@@H](C[C@@H]31)/C(=C\CO)C2)[C@H]54)[C@@H]69 [Alcuronium chloride] | 0.214 ± 0.0094 | 0.255 ± 0.004 | 0.162 ± 0.0017 | 0.13 ± 0.0075 | 0.115 ± 0.0062 | 0.155 ± 0.0016 | 0.159 ± 0.0074 | 0.184 ± 0.044 | 0.197 ± 0.027 | 0.196 ± 0.023 | 0.456 ± 0.037 | 0.41 ± 0.013 | 0.351 ± 0.0099 |
| Cc1c(O)cccc1C(=O)N[C@@H](CSc1ccccc1)[C@H](O)CN1C[C@H]2CCCC[C@H]2C[C@H]1C(=O)NC(C)(C)C [Nelfinavir mesylate] | 0.279 ± 0.06 | 0.329 ± 0.0095 | 0.284 ± 0.031 | 0.323 ± 0.062 | 0.148 ± 0.0082 | 0.276 ± 0.041 | 0.215 ± 0.019 | 0.275 ± 0.015 | 0.197 ± 0.077 | 0.23 ± 0.086 | 0.509 ± 0.09 |  |  |
| Cc1ccc(Cl)c(Nc2ccccc2C(=O)O)c1Cl [Meclofenamic acid sodium salt monohydrate] | 0.0491 ± 0.00067 | 0.0555 ± 0.0013 | 0.0424 ± 0.00044 | 0.0566 ± 0.00087 | 0.04353 ± 0.00038 | 0.0628 ± 0.001 | 0.0702 ± 0.014 | 0.0796 ± 0.0032 | 0.118 ± 0.021 | 0.123 ± 0.016 | 0.139 ± 0.011 | 0.0708 ± 0.027 | 0.0591 ± 0.0032 |
| O=c1[nH]c(=O)n(C2CCCO2)cc1F (stereo not drawn) [Tegafur] | 0.2441 ± 0.0016 | 0.284 ± 0.0093 | 0.2613 ± 0.001 | 0.208 ± 0.0031 | 0.224 ± 0.013 | 0.135 ± 0.0053 | 0.366 ± 0.03 | 0.359 ± 0.091 | 0.2018 ± 0.0016 | 0.23 ± 0.032 | 0.586 ± 0.12 | 0.407 ± 0.011 | 0.346 ± 0.011 |
| CC(=O)NCCCS(=O)(=O)O [Acamprosate calcium] | 0.233 ± 0.004 | 0.2868 ± 0.0017 | 0.242 ± 0.0043 | 0.202 ± 0.026 | 0.1706 ± 0.0011 | 0.142 ± 0.0039 | 0.259 ± 0.079 | 0.309 ± 0.033 | 0.212 ± 0.031 | 0.229 ± 0.028 | 0.472 ± 0.035 | 0.409 ± 0.01 | 0.35 ± 0.025 |
